Measurements taken from PubChem BioAssay (NCI).
About 83,000 compounds went through this panel and 20% of them were active in at least one assay; those are over-represented in the sample as a whole.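 Values shown are percent growth following 48 h exposure of cells in 96-well plates to a single concentration of compound; below 10 was considered active.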 A number with no mark means an inactive call. Calls of active or inactive are those of the source.

These molecules were tested on HL-60(TB) leukemia (assay: NCI-60 one-dose screen, 48 h (100 = growth as untreated, 0 = no growth, -100 = all killed)). Conditions: 10 µM unless noted.
With NC(N)=Nc1ccc(Oc2cccc(NC(N)=Nc3ccc(I)cc3F)c2)cc1 the growth was 67.4%.
NC(=O)n1c(=O)n(-c2cccc(C(F)(F)F)c2)c(=O)c2cc(-c3ccc(F)cc3F)ccc21 was tested, and the growth was -49.4% (active).
O=C(/C=C/c1cccc(Br)c1)c1cccc(OCCCCOc2cccc(C(=O)/C=C/c3cccc(Br)c3)c2)c1 showed a growth of 95.3%.
With CCCC[n+]1ccc(SCC(=O)n2ccc3ccccc32)c2ccccc21 the growth was 86.8%.
For CC[C@@](C)(NC(=O)C(C)(C)NC(=O)[C@@H](NC(=O)[C@@H]1CCCN1C(=O)C(C)(C)NC(=O)[C@H](CC(C)C)NC(=O)CNC(=O)C(C)(C)NC(=O)[C@@H](NC(=O)C(C)(C)NC(=O)[C@H](CCC(N)=O)NC(=O)[C@H](C)NC(=O)C(C)(C)NC(=O)[C@H](C)NC(=O)C(C)(C)NC(=O)[C@H](C)NC(=O)C(C)(C)NC(C)=O)C(C)C)C(C)C)C(=O)N[C@@H](CCC(N)=O)C(=O)N[C@@H](CCC(N)=O)C(=O)N[C@H](CO)CC1CCCCC1, the growth was -35.2% [5 µM] (active).
In the case of CN1CCN(Cc2ccc(NC(=O)c3cncc(C#Cc4cnc5ccc(O[C@H]6CCOC6)nn45)c3)cc2C(F)(F)F)CC1, the growth is reported as -41.2% (active).
CC1(C)[C@@H](O)CC[C@]2(C)[C@H]3CC[C@@H]4[C@H]5[C@H](C(=O)/C=C\c6ccc([N+](=O)[O-])cc6)CC[C@]5(O)CC[C@@]4(C)[C@]3(C)CC[C@@H]12 gave a growth of 27.9%.
With N#Cc1c(-c2cccs2)cc(-c2cnccn2)nc1SCC(=O)NNC(=S)Nc1ccc(F)cc1 the growth was 122%.
For CC(C)(C)c1cc(NC(=O)Nc2ccc(-c3cn4c5c(sc4n3)CCc3c[nH]cc3-5)cc2)no1, the growth was 9.58% (active).
For O=S(=O)(NCCCNc1nccc(-c2[nH]c(-c3ccccc3)nc2-c2ccc(F)c(O)c2)n1)c1ccc(C(F)(F)F)cc1, the growth was -3% (active).
Cc1cc(-c2ccc(Cl)cc2)n(Cc2nnc(SCC(=O)Nc3ccc(S(N)(=O)=O)cc3)n2-c2ccc([N+](=O)[O-])cc2)n1 was tested, and the growth was 76.8%.
In the case of Brc1ccc(-c2cc(-c3ccc4c(c3)OC=CO4)n[nH]2)s1, the growth is reported as 78.8%.
For C=C1CC[C@H]2[C@@](C)(CCC3OC(c4ccc(OCc5cn(C6CC(OC(C)=O)C(OC(C)=O)C(COC(C)=O)O6)nn5)cc4)OC[C@]32C)[C@@H]1/C=C/C1=CCOC1=O (stereo not given in full), the growth was 56.2%.
In the case of CC[C@]12CC(C(=O)OC)=C3Nc4ccccc4[C@@]34CCN(C14)[C@@H]1c3cc4c(cc3O[C@@H]1[C@H]2O)NC1=C(C(=O)OC)C[C@@]2(CC)C3N(CC[C@@]143)C[C@H]1O[C@H]12 (stereo not given in full), the growth is reported as -1.14% (active).
In the case of CCOC(=O)C1=C(C)NC(C)=C(C(=O)OC(C)C)C1c1cccc(C#N)c1 (stereo not given), the growth is reported as 93.1%.
For COc1ccc(-c2cc(-c3cccc4ccccc34)n3c(n2)nc2ccccc23)cc1, the growth was -0.785% (active).
COC(=O)c1cccc(NC2=C(Cl)C(=O)c3nc(C)ccc3C2=O)c1 showed a growth of 24.3%.
For O=C(Cn1cc(CN2C(=O)c3ccc([N+](=O)[O-])cc3C2=O)nn1)Nc1ccccc1Br, the growth was 101%.
COc1cc(/C=C/C(=O)c2ccccc2)ccc1Oc1nc(NCCO)nc(N2CCOCC2)n1 showed a growth of 81.6%.
With CNC(=O)c1cc(-n2ccc3cc(NC(=O)Nc4ccc(N5CCN(C)CC5)c(C(F)(F)F)c4)ccc32)ccn1 the growth was 65.8%.
C#Cc1cc(C(=O)Nc2ccc(CNCCN3CCOCC3)c(C(F)(F)F)c2)ccc1C was tested, and the growth was 86%.
With CCCNNC(=O)c1ccc(-c2ccc(NC(=O)CCCCCCC(=O)N[C@H](C(=O)N3C[C@H](O)C[C@H]3C(=O)N[C@@H](C)c3ccc(-c4scnc4C)cc3)C(C)(C)C)cc2)cc1 the growth was 18.1%.
N#Cc1c(Nc2ccccc2)nn2c(-c3ccc([N+](=O)[O-])cc3)ccnc12 showed a growth of 93.9%.
Molecule O=C(CCCCCCN1CC(=O)N2[C@@H](c3cc(F)cc(F)c3)c3[nH]c4ccccc4c3C[C@H]2C1=O)NO has a growth of 16.2%.
Work on Nc1nc(-c2cccc([N+](=O)[O-])c2)c(N=Nc2ccccc2[N+](=O)[O-])s1 yielded a growth of 96.5%.
For Cc1ccc(NC2=C(Cl)C(=O)c3nc(C)ccc3C2=O)c(C)c1, the growth was -14.8% (active).
In the case of Cc1ccc(/C=C/CC(=O)Nc2ccc(C(=O)Nc3ccc(F)cc3N)cc2)cn1, the growth is reported as 8.39% (active).
For CN1CCN(Cc2ccc(NC(=O)c3cncc(C#Cc4cnc5ccc(OCC6(C)COC6)nn45)c3)cc2C(F)(F)F)CC1, the growth was -27.6% (active).
With COc1ccc(C(=O)n2cc(C=O)c3ccccc32)cc1 the growth was 93.7%.
Work on Cn1cc(-c2cc(N)n3nc(-c4cn(C)c5ccc(Cl)cc45)cc3n2)c2cc(Cl)ccc21 yielded a growth of 31.5%.
COc1cc(-c2nc(SCCC(C)C)nc(NNC(=O)c3ccncc3)c2C#N)cc(OC)c1OC showed a growth of 116%.
With Oc1[nH]c2ccc(Cl)cc2c1N=Nc1nc(N=Nc2c(O)[nH]c3ccc(Cl)cc23)nc(N2CCCCC2)n1 the growth was 71.5%.
CN1CCN(Cc2ccc(NC(=O)c3cncc(C#Cc4cnc5ccc(N)nn45)c3)cc2C(F)(F)F)CC1 was tested, and the growth was 2.82% (active).
In the case of Cn1ccnc1C(=O)/C=C/c1ccc(NC(=O)Nc2ccc(F)cc2)cc1, the growth is reported as 7.58% (active).
For Cc1[nH]c(C(=O)Nc2ccccc2OCc2cccc(C(=O)NC3CCCNC3)c2)c(Cl)c1Cl (stereo not given), the growth was -53.9% (active).
C#CCOc1ccc(/C=N/Nc2nc(-c3ccc(OC)cc3)cs2)cc1 showed a growth of 60%.
Molecule N#Cc1ccc(C(=O)CSc2nc(Nc3ccc(S(N)(=O)=O)cc3)c3ccccc3n2)cc1 has a growth of 105%.
Molecule CC(=C(c1ccc(OCCCN(C)C)cc1)c1ccc(OCCCN(C)C)cc1)c1ccc(Cl)cc1 has a growth of 75.5%.
COc1ccc(CCN2C(=O)CSC2=S)cc1OC gave a growth of 62.4%.
CC1=C(C)C(=O)C(Nc2cccc(C(=O)OC(C)(C)C)c2)=CC1=O was tested, and the growth was 71%.
